Measured values published in PubChem BioAssay AID720517 (National Center for Advancing Translational Sciences (NCATS), 2013).
Records with an inconclusive call do not appear. Calls of active or inactive are those of the source. Calls follow the shape of the dose curve; as a rule, active = well fitted activation curve with a large enough effect; inconclusive = small, poorly fitted or top-dose-only effect; inactive = flat fitted curve, though single readings scatter.

Assay: qHTS for Inhibitors of Cell Surface uPA Generation: FP59 Counterscreen for Cherry-picked Compounds; also: 0% is about no effect
Conditions: FP59 anthrax toxin cytotoxicity counterscreen, cells; series mostly up to 115 µM; activity (protection from FP59): at the top concentration

Question: For `Cc1cccc(NC(=O)C2CCCN(S(=O)(=O)c3ccc4[nH]c(=O)ccc4c3)C2)c1` (centres undefined), which “activity (protection from FP59)” value is on record?
Answer: -1.46% (inactive)

Question: With `Cc1ccc(S(=O)(=O)N2CCOCC2)cc1C(=O)OC1CCOC1=O` (centres undefined) as the compound, how does the “activity (protection from FP59)” value read?
Answer: -1.41% (inactive)

Question: With `O=C(c1cccc(F)c1)N1CCN(Cc2cccc(Br)c2)CC1` as the compound, how does the “activity (protection from FP59)” value read?
Answer: -0.552% (inactive)

Question: Which “activity (protection from FP59)” value does the source give for `OCCN(Cc1ccccc1)CC(O)COc1ccc2c(c1)OCO2` (centres undefined) here?
Answer: -0.687% (inactive)

Question: Which “activity (protection from FP59)” value does the source give for `CC(=O)Nc1sc(C)c(C)c1C(=O)OCC(=O)NC(C)c1ccccc1` (centres undefined) here?
Answer: -1.02% (inactive)

Question: For `O=C(c1cc([N+](=O)[O-])cc([N+](=O)[O-])c1)N(c1ccccn1)c1ccccn1`, which “activity (protection from FP59)” value is on record?
Answer: -1.05% (inactive)

Question: For `CSc1ccccc1OCc1cc(C(=O)NCCCn2nc(C)cc2C)no1`, which “activity (protection from FP59)” value is on record?
Answer: -1.14% (inactive)

Question: With `CCC(C(=O)NCc1ccc(C)cc1)c1ccccc1` (centres undefined) as the compound, how does the “activity (protection from FP59)” value read?
Answer: -1.46% (inactive)

Question: Which “activity (protection from FP59)” value does the source give for `Clc1ccc(-c2nc3ccccn3c2CN2CCSCC2)cc1` here?
Answer: 1.45% (inactive)

Question: With `Cc1oc(-c2ccccc2F)nc1CS(=O)(=O)CC(=O)NC1CCCC(C)C1C` (centres undefined) as the compound, how does the “activity (protection from FP59)” value read?
Answer: 3.16% (inactive)

Question: With `Cc1cc(C)nc(N2N=C(C(F)(F)F)CC2=O)n1` as the compound, how does the “activity (protection from FP59)” value read?
Answer: -1.28% (inactive)

Question: With `Cc1cc2c(cc1S(=O)(=O)Nc1ccc(F)cc1)n(C)c(=O)c(=O)n2C` as the compound, how does the “activity (protection from FP59)” value read?
Answer: -0.932% (inactive)

Question: For `CC(=O)c1ccc(OCCCCOc2ccc(C(C)=O)cc2)cc1`, which “activity (protection from FP59)” value is on record?
Answer: -1.4% (inactive)

Question: For `O=C(/C=C/c1ccc(O)c(O)c1)O[C@@H]1C[C@](O)(C(=O)O)C[C@@H](O)[C@H]1O`, which “activity (protection from FP59)” value is on record?
Answer: -1.31% (inactive)

Question: With `CC(NC(=O)C1CCC(C(=O)NC(C)c2ccccc2)CC1)c1ccccc1` (centres undefined) as the compound, how does the “activity (protection from FP59)” value read?
Answer: -1.03% (inactive)

Question: With `CCn1c2ccccc2c2n[nH]c(=S)nc21` as the compound, how does the “activity (protection from FP59)” value read?
Answer: -1.35% (inactive)

Question: Which “activity (protection from FP59)” value does the source give for `O=C(Nc1ccc2c(c1)CCC2)Nc1ccc2c(c1)OCO2` here?
Answer: 0.325% (inactive)

Question: For `CCOCCOc1cc(NCc2ccccc2)c2ncn(C(C)C)c2c1`, which “activity (protection from FP59)” value is on record?
Answer: 14.3% (inactive)

Question: For `O=C(Cn1cnc2c(OCc3ccccc3)ncnc21)NCCCN1CCCC1=O`, which “activity (protection from FP59)” value is on record?
Answer: -1.32% (inactive)

Question: With `COc1ccc(N2CCN(C3CCN(S(=O)(=O)c4ccc(F)cc4)CC3)CC2)cc1` as the compound, how does the “activity (protection from FP59)” value read?
Answer: -1.36% (inactive)

Question: Which “activity (protection from FP59)” value does the source give for `COc1ccc(NS(=O)(=O)c2c(C)n(C)c(=O)n(C)c2=O)cc1OC` here?
Answer: -1.51% (inactive)

Question: With `O=C(O)CCCC(=O)NCCCCc1ccccc1` as the compound, how does the “activity (protection from FP59)” value read?
Answer: -1.32% (inactive)

Question: For `COc1ccccc1NC(=O)Cn1nnc(-c2ccccc2NC(=O)c2cc3ccccc3oc2=O)n1`, which “activity (protection from FP59)” value is on record?
Answer: -1.55% (inactive)

Question: With `CCCOc1ccc(CC2CCC(=O)NC2=O)cc1` (centres undefined) as the compound, how does the “activity (protection from FP59)” value read?
Answer: -1.11% (inactive)

Question: Which “activity (protection from FP59)” value does the source give for `C=CC[n+]1c(/C=C/c2ccc(OC(C)=O)c(OC)c2)ccc2ccccc21` here?
Answer: -1.44% (inactive)

Question: For `Cn1c(C2CCCCC2)nc2cc(N)ccc21`, which “activity (protection from FP59)” value is on record?
Answer: -1.49% (inactive)

Question: For `COc1ccccc1-c1ccc(SCC(=O)NCCc2ccccc2)nn1`, which “activity (protection from FP59)” value is on record?
Answer: -1.22% (inactive)

Question: Which “activity (protection from FP59)” value does the source give for `CCOC(=O)C(CC)n1cnc2c(nnn2-c2ccccc2)c1=O` (centres undefined) here?
Answer: -0.667% (inactive)

Question: Which “activity (protection from FP59)” value does the source give for `CCOc1cc(N2CCOCC2)c(OCC)cc1NC(=O)c1[nH]c(C)c(C(C)=O)c1C` here?
Answer: -1.34% (inactive)

Question: With `Cc1oc(-c2ccccc2F)nc1CS(=O)CC(=O)NCc1ccc(F)cc1` (centres undefined) as the compound, how does the “activity (protection from FP59)” value read?
Answer: -1.16% (inactive)

Question: For `Cc1noc(C)c1CSCC(=O)Nc1cc(Cl)ccc1N1CCCCC1`, which “activity (protection from FP59)” value is on record?
Answer: 7.4% (inactive)

Question: For `Cc1ccc(NC(=O)CC2OC(=O)c3ccccc32)cc1S(=O)(=O)N1CCOCC1` (centres undefined), which “activity (protection from FP59)” value is on record?
Answer: -1.31% (inactive)

Question: With `Cc1nc(SCC(=O)NCCN2C(=O)CSC2=O)nc(C)c1C` as the compound, how does the “activity (protection from FP59)” value read?
Answer: -1.33% (inactive)

Question: For `O=C(CN1CCN(Cc2ccc(Cl)cc2)C1=O)NCc1cccs1`, which “activity (protection from FP59)” value is on record?
Answer: -1.43% (inactive)

Question: Which “activity (protection from FP59)” value does the source give for `COC(=O)C1C(=O)c2c([nH]c(C(=O)OC3CCCCC3)c2C)CC1C` (centres undefined) here?
Answer: -1.42% (inactive)

Question: For `COc1ccc(N(C(C)C(=O)NN=C2CCCC2)S(C)(=O)=O)cc1` (centres undefined), which “activity (protection from FP59)” value is on record?
Answer: -1.4% (inactive)

Question: For `CC(C)(C)S(=O)(=O)N1C[C@H]2CC/C=C\C/C(c3ccccc3)=C\2[C@@H]1CCO`, which “activity (protection from FP59)” value is on record?
Answer: 0.45% (inactive)

Question: Which “activity (protection from FP59)” value does the source give for `Cn1nc(N2CCN(S(=O)(=O)c3ccccc3)CC2)c(=O)n(C)c1=O` here?
Answer: -1.3% (inactive)

Question: Which “activity (protection from FP59)” value does the source give for `COCC(=O)N1CCC(n2nccc2NC(=O)c2ccccc2OC)CC1` here?
Answer: -1.56% (inactive)
